Screening data from PubChem BioAssay.
In the library only some 8% were active in any assay of this set; here they are far more common.
KB-3-1 tox: KB-3-1 parental cell cytotoxicity; KB-3-1 viability, CellTiter-Glo ATP luminescence, 72 h; Potency, µM (doses to about 46.1 µM), hits mostly cytotoxic; hit rate 1.4% among 400,000; also: % is scaled to controls: 0 for no effect and ±100 for the full control effect; nearly all actives have a fitted effect of over 60% in size
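Cells are dispensed, compounds pinned in, plates held at 37 °C for 72 h, then CellTiter-Glo is added and luminescence read after 10 minutes. Cell line: parental KB-3-1 in phenol-red-free DMEM, 10% FBS.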
HT1080-NT tox: kills 2HG-producing HT-1080-NT fibrosarcoma cells; HT-1080-NT fibrosarcoma viability, CellTiter-Glo ATP luminescence, 48 h; Potency, µM (top dose mostly 46.1 µM), without a hit: at the highest dose activity, negative = less viability, hits mostly cytotoxic; hit rate 1.6% among 360,000;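 also: NT is the 2HG producing partner of a matched IDH1 knockdown line; 0% = DMSO-treated cells and -100% = media-only wells without cells; nearly all actives have a fitted effect of over 55% in size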
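HT-1080-NT fibrosarcoma cells (2HG-overproducing), 750 cells/well in RPMI with 5% FBS, dosed after 2 h and incubated 48 h at 37C. CellTiter-Glo luminescence normalized to DMSO and no-cell wells; concentration-response curves fitted and classed.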
HT1080 IDH1KD tx: kills HT-1080 cells with IDH1 knockdown | HT-1080 IDH1 knockdown viability, ATP luminescence, 48 h | Potency, µM (series often up to 46.1 µM), for inactives: at the top dose activity, negative = toxicity, most hits filed as cytotoxic | hit rate 2% among 360,000 | AID 686971;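 also: 0% = DMSO wells and -100% = cell-free medium wells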
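In this qHTS, HT-1080 cells depleted of IDH1 are exposed for 48 h at 37 °C to compound titrations. Toxicity is scored from CellTiter-Glo luminescence, with DMSO as full viability and medium alone as none.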
SW480 rerep: inducers of DNA re-replication in SW480 colon cancer cells. SW480 DNA re-replication, Hoechst DNA content imaging, 48 h. Potency, µM (top dose mostly 46.1 µM), for inactives: at the highest dose re-replication activation, usual class: activators. hit rate 1.8% among 340,000. AID 624297; also: % of control where 0% means no effect; nearly all actives have a fitted effect of over 55% in size
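Cells (250 per well) received 23 nL compound or DMSO by pin tool and were kept 48 hr at 37 C, 5% CO2. Nuclei were then stained with Hoechst for 40 min and scanned for DNA content.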
KB-V1 cytotox: KB-V1 MDR subline cytotoxicity | hit rate 3.4% among 400,000 | Potency, µM (titrated, usually from 46.1 µM), most hits filed as cytotoxic | KB-V1 MDR cells viability, CellTiter-Glo, 72 h; also: % is scaled to controls: 0 for no effect and ±100 for the full control effect; nearly all actives have a fitted effect of over 60% in size
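Compound-treated KB-V1 multidrug-resistant cells, 72 h, 37 degrees C; viability by CellTiter-Glo. Fitted qHTS curves give the values.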
MCF10A rerep: DNA re-replication induction in MCF 10a cells | MCF 10A DNA re-replication, Hoechst nuclear intensity, 48 h | Potency, µM (top dose mostly 46.1 µM), inactives show at the highest dose activity, positive = re-replication, usual class: activators | hit rate 2.9% among 350,000; also: % of control where 0% means no effect; nearly all actives have a fitted effect of over 50% in size
* hit, by the source's call; i = inactive; ? = inconclusive; . = no result given; [ ] = remark or other dose. Calls follow the shape of the dose curve; as a rule, active = well fitted curve in the direction sought with a large enough effect; inconclusive = small, poorly fitted or top-dose-only effect, or another doubt; inactive = no such curve, though single readings can be large; an effect the other way counts as inactive or inconclusive. Potency is read from the fitted curve at half-maximal effect.

SMILES	KB-3-1 tox	HT1080-NT tox	HT1080 IDH1KD tx	SW480 rerep	KB-V1 cytotox	MCF10A rerep
Cc1ccc(N/N=C(/Sc2nnnn2-c2ccccc2)C(=O)c2ccccc2)cc1	i	0%	-4%	-4%	21µM*	?
C#CC[N+](C)(C)CCCCCCCCC	5.8µM*	?	?	?	i	9.2µM*
COC(=O)[C@@]1(Cc2ccc(OC)cc2)[C@H]2c3cc(C(=O)N(C)C)n(C[C@H](O)CO)c3C[C@H]2CN1C(=O)c1ccccc1	i	20%	12%	2%	i	0%
CCCCc1ccc(NC(=O)CSc2nc3ccccc3nc2N2CCOCC2)cc1	i	.	.	.	i	.
Cc1ccc2c(=O)[nH]c(Nc3nc(C)cc(-c4ccccc4)n3)nc2c1	i	4%	20%	?	i	20%
CCOC(=O)[C@]12CCCC=C1N(Cc1ccccc1)C(=O)[C@H](CC(=O)NCc1ccc(OC)c(OC)c1)C2	i	0%	-16%	.	i	.
CN1C/C(=C/c2ccccc2[N+](=O)[O-])C(=O)/C(=C\c2ccccc2[N+](=O)[O-])C1	?	2.9µM*	3.7µM*	1.2µM*	i	1.8µM*
O=C(C[n+]1cccc(Cl)c1)c1ccc(O)c(O)c1	?	.	.	.	i	.
CCc1nc2ccccc2c(C(=O)OCc2nc3ccccc3c(=O)[nH]2)c1C	?	10µM*	18µM*	12µM*	?	21µM*
O=C1CCCc2[nH]c(=O)c(C(=O)NCc3ccccc3)cc21	i	.	.	.	i	.
CCOc1cc(CNCc2ccccc2)ccc1OCc1ccc(Cl)cc1	?	15µM*	?	15µM*	i	?
CC(C)=CCn1c2ccc(NC(=O)NCc3ccc(F)cc3)cc2c(=O)n1C	4.6µM*	?	2.3µM*	.	i	.
CCc1ccc(N=C2NC(=O)/C(=C/c3cc(Br)c(OCC(=O)O)c(OC)c3)S2)cc1	i	-2%	-1%	-61%[1.84 µM]	?	?
CC(C)OCCCN1C(=O)c2[nH]nc(-c3ccccc3O)c2C1c1cccc(Cl)c1 (stereo not given)	?	?	?	?	16µM*	?
O=C(NCCc1ccccc1)c1cccnc1N1CCCCCC1	i	-4%	5%	3%	?	26µM*
CCOc1ccc(-c2nnn(CC(=O)NCc3ccccc3)n2)cc1	6.5µM*	-2%	-9%	?	?	?
OC(CNCc1ccccc1)c1ccccc1 (stereo not given)	i	2%	14%	-11%	i	-5%
CCCCCn1c(=O)[nH]c2cc(C(=O)Nc3cc(OC)cc(OC)c3)ccc2c1=O	i	.	.	.	i	.
COc1ccc(S(=O)(=O)N(CC(=O)Nc2cccc(C(F)(F)F)c2)c2ccc(C)cc2)cc1	?	.	.	.	i	.
O=C(COC(=O)CC1c2ccccc2CCN1S(=O)(=O)c1ccccc1)Nc1ccccc1 (stereo not given)	i	-2%	-1%	.	?	3%
CSc1ccc(CCNC(=O)CCc2c(C)nc3c(c(C)nn3-c3ccc(C)c(C)c3)c2C)cc1	i	.	.	.	i	.
CC1CCCC(C)N1CCOc1cc(N)ccc1C#N (stereo not given)	i	-2%	1%	-8%	i	?
COc1cc2c3nnc(-c4ccccc4)c-3cn(Cc3ccccc3F)c2cc1OC	?	?	?	23µM*	i	23µM*
C=CCc1ccc(OCC(O)CN2CCN(Cc3ccc(Cl)cc3)CC2)c(OC)c1 (stereo not given)	23µM*	21µM*	21µM*	?	?	?
COc1ccc(-c2cn[nH]c2-c2ccc(O)cc2O)cc1OC	i	-11%	-1%	3%	i	1%
SMILES	KB-3-1 tox	HT1080-NT tox	HT1080 IDH1KD tx	SW480 rerep	KB-V1 cytotox	MCF10A rerep
CCOC(=O)N(NC(=O)C(O)(c1ccccc1)c1ccccc1)c1ccccc1	i	11%	14%	2.9µM*	i	4%
COc1ccc(S(=O)(=O)N2CCC3(CC2)OCCN3S(=O)(=O)c2cccs2)cc1	i	-2%	5%	6%	8.2µM*	14%
COc1ccc(C(=O)c2c(-c3ccc(OC)cc3)oc3ccccc23)cc1	i	-1%	-4%	6%	i	?
CCN(CC)C(=O)n1cnc(-c2ccccc2)c1-c1ccccc1	i	12%	11%	0%	21µM*	25%
Cc1cccc(-n2ncc3c(Nc4c(C)n(C)n(-c5ccccc5)c4=O)ncnc32)c1	i	0%	-10%	4%	21µM*	-7%
CCN(C(=O)CSc1nc2ccc([N+](=O)[O-])cc2s1)c1c(N)n(Cc2ccccc2)c(=O)[nH]c1=O	i	14%	0%	1%	i	13%
CCn1ccnc1CN(C)Cc1cn(-c2ccc(C)cc2)nc1-c1cccc(C)c1	i	?	26µM*	?	i	?
COc1cc(C2NC(=O)NC(c3ccccc3)=C2C(C)=O)c(Cl)cc1OCC(=O)O (stereo not given)	?	17%	15%	4.1µM*	i	7%
O=C(COc1ccc(Cl)cc1Cl)N/N=C/c1ccc[nH]1	i	1%	-1%	0%	i	12µM*
CCCCN(C)CC(O)Cn1cc(/C=C/C(=O)c2cccs2)c2ccccc21 (stereo not given)	?	0%	4%	23µM*	?	16µM*
O=C(Nc1ncc2c(n1)CC(c1ccccc1)CC2=O)c1ccco1 (stereo not given)	i	-7%	5%	2%	i	1%
CCOc1ccc2nc(N3C(=O)CNC3=S)sc2c1	i	-17%	-1%	?	?	?
Cc1ccc(-c2nc(SCC(=O)N3CCc4ccccc43)c3c(=O)n(C)c(=O)n(C)c3n2)cc1	i	.	.	.	i	.
COc1ccc(OC)c(-c2cnc(OC(C)(C)C)nc2OC(C)(C)C)c1	?	?	13µM*	?	?	?
Cc1cc(C)c(S(=O)(=O)N2CCC(N3CCN(Cc4ccccc4)C(=O)C3=O)CC2)c(C)c1	i	.	.	.	?	.
O=[S+]([O-])(Nc1ccccc1F)c1cccc(NC/C=C/c2ccccc2)c1	i	.	.	.	i	.
COc1ccc(CC(=O)NCCc2sc(-c3ccc(Cl)cc3)nc2C)cc1OC	i	.	.	.	i	.
